# Results filed as inconclusive are left out. Active and inactive are the calls of the source. How the source made its calls: active means hit-call score of the fitted dose curve at least 0.9, where 1 is the maximum; inconclusive means response in the unintended direction; inactive means score below 0.9.
# Biological target: human Phosphodiesterase 10 (PDE10), PDE10A (gene 10846) (UniProt Q9Y233)
# Test: NVS_ENZ_hPDE10: NovaScreen (NVS) Enzymatic Assay for human Phosphodiesterase 10 (PDE10) (AID 2283195)
# Procedure: NVS_ENZ_hPDE10 is a biochemical, single-readout assay that uses extracted gene-proteins in a cell-free assay. Measurements were taken 1 hour after chemical dosing in a 384-well plate.NVS_ENZ_hPDE10 is one of one assay component(s) measured or calculated from the NVS_ENZ_hPDE10 assay. It is designed to make measurements of enzyme activity, a form of enzyme reporter, as detected with fluorescence intensity signals by Fluorescence and electrophoretic mobility shift technology.Data from the assay component NVS_ENZ_hPDE10 was analyzed into 1 assay endpoint. This assay endpoint, NVS_ENZ_hPDE10, was analyzed in the positive analysis fitting direction relative to DMSO as the negative control and baseline of activity. Using a type of enzyme reporter, loss-of-signal activity can be used to understand changes in the enzymatic activity as they relate to the gene PDE10A. Furthermore, this assay endpoint can be referred to as a primary readout, because this assay has produced multiple assay endpoints where this one serves a enzymatic activity function. To generalize the intended target to other relatable targets, this assay endpoint is annotated to the esterase intended target family, where the subfamily is phosphodiesterase.
# Binding assays used specific radioligands (tritiated, iodinated) with non-radioactive competitive displacement ligands in agonist or antagonist protocols (as indicated) and various reference compounds and inhibitors to titrate specific binding to receptors and transporters. Most enzyme assays (CYPs, kinases, phosphatases, proteases, HDACs) used recombinant protein and specific substrates (fluorescence mostly, some colorimetric and radioactive) and inhibitors, followed by a biochemical separation of substrate and product. All assays for the biochemical HTS were initially run in duplicate at a single concentration (10 uM for CYP450 assays and 25 uM for all others). Assay-chemical combinations meeting a pre-defined threshold (e.g., 30% inhibition and other criteria defined below) were then run in singleton concentration-response format with maximum concentration of 20 uM for CYPs and 50 uM for all others. Each assay was run with positive and negative controls, and concurrent controls on every plate. The follow-up (secondary) screen tested active chemical-pairs in concentration series, as well as a few additional assays not tested in the primary screen, some selected negative inactives, and several cases re-run in the concentration series for confirmatory purposes.
# human Phosphodiesterase 10 (PDE10), PDE10A (gene 10846), sequence (Q9Y233 whole entry, looked up): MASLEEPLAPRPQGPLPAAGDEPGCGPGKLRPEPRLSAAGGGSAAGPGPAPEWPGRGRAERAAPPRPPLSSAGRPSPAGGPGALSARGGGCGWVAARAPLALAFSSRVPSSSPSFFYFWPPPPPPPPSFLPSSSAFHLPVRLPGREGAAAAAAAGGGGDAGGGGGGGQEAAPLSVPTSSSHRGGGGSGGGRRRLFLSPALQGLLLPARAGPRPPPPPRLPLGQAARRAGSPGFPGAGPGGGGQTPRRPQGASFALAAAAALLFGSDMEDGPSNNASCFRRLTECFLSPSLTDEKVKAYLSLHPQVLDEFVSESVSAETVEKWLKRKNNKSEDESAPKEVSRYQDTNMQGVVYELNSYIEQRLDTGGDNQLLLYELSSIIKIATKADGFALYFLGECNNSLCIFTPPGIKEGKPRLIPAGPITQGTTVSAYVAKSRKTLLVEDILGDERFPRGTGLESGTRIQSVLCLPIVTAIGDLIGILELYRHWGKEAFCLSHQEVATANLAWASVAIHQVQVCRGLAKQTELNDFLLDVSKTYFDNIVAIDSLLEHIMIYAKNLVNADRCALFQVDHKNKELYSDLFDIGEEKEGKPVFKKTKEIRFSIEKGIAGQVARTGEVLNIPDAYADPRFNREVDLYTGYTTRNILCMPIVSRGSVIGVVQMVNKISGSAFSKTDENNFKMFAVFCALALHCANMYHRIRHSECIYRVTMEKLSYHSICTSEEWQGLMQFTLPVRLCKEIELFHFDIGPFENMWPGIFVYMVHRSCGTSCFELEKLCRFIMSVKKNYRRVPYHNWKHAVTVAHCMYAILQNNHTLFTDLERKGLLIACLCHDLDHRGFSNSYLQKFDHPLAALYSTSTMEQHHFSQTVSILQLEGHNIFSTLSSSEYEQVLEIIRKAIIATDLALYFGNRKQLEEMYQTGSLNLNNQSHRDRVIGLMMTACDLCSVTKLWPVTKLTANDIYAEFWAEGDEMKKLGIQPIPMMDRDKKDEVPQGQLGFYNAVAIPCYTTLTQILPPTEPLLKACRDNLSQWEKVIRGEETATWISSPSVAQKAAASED
Compound,outcome,AC50
CN(CCCC(=O)c1cccnc1)N=O,inactive,–
ClC1=C(Cl)[C@]2(Cl)[C@@H]3[C@@H](Cl)[C@@H](Cl)C[C@@H]3[C@@]1(Cl)C2(Cl)Cl,inactive,–
COc1cccc(C=O)c1,inactive,–
CCCCC(CC)CO[N+](=O)[O-] (configuration not stated),inactive,–
O=Cc1cccc(Oc2ccccc2)c1,inactive,–
CC(Br)C(=O)O (configuration not stated),inactive,–
CC(C)c1ccc(CO)cc1,inactive,–
Nc1ncc([N+](=O)[O-])s1,inactive,–
O=C(Cl)c1ccc(Cl)cc1,inactive,–
ClCCBr,inactive,–
Nc1cccc2ccccc12,–,9.86 µM (active)
Nc1ccc(Cl)cc1C(=O)c1ccccc1,inactive,–

# From PubChem BioAssay (EPA / NIEHS)
